Screens as filed in PubChem.
Rows were chosen to be rich in hits. Some 0.95% of all compounds tested hit in one or more screens of this group.
A488 autofl = A488 region autofluorescence; actives 0.1% (n = 59,000); compound autofluorescence, A488 spectral region, dye equivalency; Compound Type: qHTS ECL - MLSMR; max dye equivalency, M
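Compounds pin-transferred into 100 mM Tris buffer, pH 8.0, incubated 15 min at room temperature, then imaged with 480 nm excitation/540 nm emission filters. Fluorescence converted to Alexa 488 dye-equivalent concentration via an on-plate six-point A488 standard curve.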
Resorufin autofl = compound fluoresces in the resorufin spectral region; Compound fluorescence, resorufin region 547/598 nm, buffer; hits give high values; max dye-equivalent concentration, M; actives 0.04% (n = 59,000)
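Compounds in 100 mM Tris, pH 8.0, incubated 15 min at room temperature, then fluorescence read at 547 nm excitation/598 nm emission. Signal converted to dye-equivalent concentration via an on-plate six-point resorufin standard curve, per compound concentration.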
A647 fluor = A647 region autofluorescence | Compound fluorescence, A647 channel (570/671 nm), Tris buffer | max dye-equivalent concentration, M | 59,000 tested, under 10 active | AID 592;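 note: values scaled relative to a standard on each plate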
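Tris 100 mM pH 8.0; cpd + A647 stds pin-transferred; 15 min RT; CCD imager, ex 570/em 671. Output = A647-equivalent conc. per cpd conc.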
Texas Red fluor = compounds fluorescent in Texas Red spectral region | Compound fluorescence, Texas Red channel, 547/618 nm; hits give high values | max dye-equivalent concentration, M | actives 0.06% (n = 59,000) | AID 587; in the data active = max dye-equivalent concentration above about 10 nM; inconclusive = between about 1.1 nM and that limit
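Texas Red-region profiling: compounds in 100 mM Tris pH 8.0 were read at 547/618 nm after 15 min at room temperature. Intensities were normalized against a six-point Texas Red standard series to give dye-equivalent concentration.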
Fluorescein autfl = compound fluoresces in the fluorescein spectral region. Compound autofluorescence, 480/540 nm, fluorescein-equivalent; hits give high values. max fluorescein-equivalent concentration, M. actives 0.91% (n = 59,000); in the data active = max fluorescein-equivalent concentration above about 10 nM; inconclusive = between about 1.1 nM and that limit
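Values reflect compound autofluorescence, normalized to fluorescein on the same plate and reported at each tested concentration. Conditions: 100 mM Tris pH 8.0, room temperature, 15 min, excitation 480 nm, emission 540 nm.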
Rhodamine fluor = compound fluoresces in the rhodamine spectral region; Rhodamine-region fluorescence, 547/598 nm, Tris buffer; hits give high values; max dye-equivalent concentration, M; actives 0.05% (n = 59,000); AID 594; in the data active = max dye-equivalent concentration above about 11 nM; inconclusive = between about 1.1 nM and that limit
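Intensities are converted to rhodamine-equivalent concentration using a six-point rhodamine standard on each plate. Compounds sit 15 min at room temperature in 100 mM Tris buffer, pH 8.0; read uses the 547/598 nm excitation/emission pair.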
The depositor's hits bear a star; i = inactive; ? = inconclusive; ! = not confirmed by another sample. Unless noted, the rule behind the calls is not given here.

SMILES	A488 autofl	Resorufin autofl	A647 fluor	Texas Red fluor	Fluorescein autfl	Rhodamine fluor
CC(C)C[C@H]1C(=O)N2CCC[C@@H]2[C@]2(O)O[C@](NC(=O)[C@H]3C=C4c5cccc6[nH]cc(c56)C[C@H]4N(C)C3)(C(C)C)C(=O)N12	i	i	1e-09	i	1.3e-08M*	i
COc1ccc(C[C@@H]2NC[C@H](O)[C@H]2OC(C)=O)cc1	i	i	4.6e-09	i	?	i
Nc1c(C(=O)NCCN2CCOCC2)c2nc3ccccc3nc2n1Cc1ccco1	i	i	4e-08	i	1.9e-08M*	i
CCN(CC)C(=O)N[C@H]1C=C2c3cccc4[nH]cc(c34)C[C@@H]2N(C)C1	?	i	2.3e-09	?	5e-08M*	i
CSC([N-]/N=C/c1cccc(C)n1)=[S]=[Cu].CS[C@H]([S-])[N-]/N=C/c1cccc(C)n1	i	i	2.1e-08	i	i	i
CC(C)C[C@H]1C(=O)N2CCC[C@@H]2[C@@]2(O)O[C@](NC(=O)[C@@H]3C=C4c5cccc6[nH]cc(c56)C[C@@H]4N(C)C3)(C(C)C)C(=O)N12	?	i	1e-09	i	4.9e-08M*	i
Nc1c(C(=O)NCCc2ccccc2)c2nc3ccccc3nc2n1CCN1CCOCC1	i	i	3.6e-08	i	?	i
CN1CCN(c2ccc([N+](=O)[O-])c3[nH]o[n+](=O)c23)CC1	?	i	4.7e-08	i	1.3e-07M*	?
CCN(CC)c1ccc(N=Cc2c(O)n(CCC3=CCCCC3)c(=O)[nH]c2=O)cc1	?	i	3.5e-09	i	9.3e-08M*	i
CC(C)(C)OC(=O)c1c(N)n(Cc2ccco2)c2nc3ccccc3nc12	i	i	1e-08	i	2.8e-08M*	i
O=c1ccc2cc(O[C@@H]3O[C@@H](CO)[C@@H](O)[C@@H](O)[C@H]3O)c(O)cc2o1	i	i	2.5e-08	i	i	i
CCOC(=O)c1c(N)n(CCN2CCCCC2)c2nc3ccccc3nc12	i	i	1e-09	i	i	i
Cc1ccc(-n2c(O)c(C=Nc3ccccc3N)c(=O)[nH]c2=O)cc1C	i	i	3.2e-08	i	?	i
O=c1[nH]c(=O)n(-c2ccc(F)cc2)c(O)c1C=Nc1ccccc1N1CCCC1	?	i	1.5e-08	i	4e-08M*	i
COc1cc(C=C(C#N)C#N)cc(O)c1O	i	i	3.7e-08	i	2.5e-08M*	i
CC(C)n1cc2c3c(cccc31)[C@@H]1C[C@H](C(=O)O[C@@H](C)[C@H](C)O)CN(C)[C@H]1C2	i	i	1e-09	i	1.1e-08M*	i
C[C@@H]1[C@H]2C=C[C@@H]1[C@@H](c1c3ccc(=O)c(O)c-3oc3c(O)c(O)ccc13)[C@@H]2C(=O)O	i	i	5.1e-08	i	?	i
Ic1ccccc1CN[C@@H]1C2CCN(CC2)[C@H]1C(c1ccccc1)c1ccccc1	i	i	1e-08	i	i	i
Cc1c2ccncc2c(C)c2c1[nH]c1ccccc12	i	i	3.7e-09	i	1.1e-08M*!	i
CC(C)[C@@]1(NC(=O)[C@@H]2C[C@H]3c4cccc5[nH]cc(c45)C[C@@H]3N(C)C2)O[C@]2(O)[C@H]3CCCN3C(=O)[C@H](Cc3ccccc3)N2C1=O	i	i	5.8e-09	?	i	i
CN1C(=O)C(Cc2c[nH]c3ccccc23)C(=O)N(C)C1=O	?	1e-08M*	3.7e-08	?	3.4e-08M*	1.4e-08M*
CN(C)c1ccc(N=Cc2c(O)n(CCC3=CCCCC3)c(=O)[nH]c2=O)cc1	i	i	1e-09	?	1.4e-08M*	i
C=CCn1c(O)c(C=NCCN(C)C)c(=O)[nH]c1=O	i	i	1e-09	i	?	i
CC[C@H](CO)NC(=O)[C@@H]1C=C2c3cccc4c3c(cn4C)C[C@@H]2N(C)C1	i	i	1.8e-09	i	1.5e-08M*	i
C=CCn1c(O)c(C=Nc2ccc(N(CC)CC)cc2)c(=O)[nH]c1=O	i	i	1e-09	i	1.4e-08M*	i
SMILES	A488 autofl	Resorufin autofl	A647 fluor	Texas Red fluor	Fluorescein autfl	Rhodamine fluor
O=c1[nH]c(=O)n(CCC2=CCCCC2)c(O)c1C=NCCN1CCNCC1	i	i	1.7e-08	i	i	i
CNc1ccc2oc(C[C@@H]3O[C@@]4(CC[C@H]3C)O[C@@H]([C@@H](C)C(=O)c3ccc[nH]3)[C@@H](C)C[C@H]4C)nc2c1C(=O)O	i	i	3.7e-08	i	?	i
NC(N)=Nc1ccc2[nH]c3c(c2c1)C[C@]1(O)[C@@H]2Cc4ccc(O)c5c4[C@]1(CCN2CC1CC1)[C@H]3O5	i	i	4.3e-08	i	?	i
c1ccc2c(c1)[nH]c1cnccc12	i	i	3.7e-08	i	?	i
C[C@@H](O)CN(CCN(C[C@@H](C)O)C[C@@H](C)O)C[C@@H](C)O.O=[N+]([O-])O.[Cu]	i	i	1e-09	i	i	i
C/C=C(\C)C(=O)O[C@@H]1C(C)=C2[C@H]([C@@H]1OC(=O)CCCCCCC)[C@@](C)(OC(C)=O)C[C@@H](OC(=O)CCC)[C@@]1(O)[C@H]2OC(=O)[C@]1(C)O	i	i	1e-09	i	i	i
COc1cc2ccccc2c2cc([N+](=O)[O-])oc12	?	i	1e-09	i	4e-08M*	i
C[C@@H]1Cc2cc3c(cc2C(c2ccc(N)cc2)=NN1)OCO3	i	i	4.9e-09	?	i	i
COCCNC(=O)c1c(NC(=O)c2ccco2)n(Cc2ccccc2)c2nc3ccccc3nc12	i	i	1.9e-09	i	1.1e-08M*	i
